Results reported in the supplement of paper PMC6607015.
Counter-ions that a name gives are not always drawn.

Key:
Conditions in all cases: compound concentration in added solution (µM; 5 µl added to 20 µl cells): 10; 18 h
A431 [1] = assay: LBPA endosome anti-LBPA integrated intensity (sum per cell), Z-score; higher = more LBPA staining
Method in brief: (§1)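 Per-cell integrated LBPA or filipin intensity, whole-cell or within LBPA endosomes, is expressed as Z-scores normalised in AcuityXpress. HeLa MZ or A431 cells, 3,500 per well in 20 µl, sat on 5 µl of 10 µM compound solution in duplicate 384-well imaging plates for 18 h. They were then fixed in 4% PFA, stained, imaged in four 20× fields per well and segmented using MetaXpress.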

HeLa MZ [2] = assay: as above
Method in brief: as §1

A431 [3] = assay: whole-cell filipin (free cholesterol) integrated intensity, Z-score; higher = more cholesterol staining
Method in brief: as §1

HeLa MZ [4] = assay: as above
Method in brief: as §1

A431 [5] = assay: filipin (cholesterol) integrated intensity within LBPA endosomes, Z-score; higher = more cholesterol in LBPA endosomes
Method in brief: as §1

HeLa MZ [6] = assay: as above
Method in brief: as §1

Structure (SMILES) | LBPA endosome anti-LBPA integrated intensity (z-score) (A431 [1]) | LBPA endosome anti-LBPA integrated intensity (z-score) (HeLa MZ [2]) | whole-cell filipin (z-score) (A431 [3]) | whole-cell filipin (z-score) (HeLa MZ [4]) | filipin (z-score) (A431 [5]) | filipin (z-score) (HeLa MZ [6])
CC(=O)N1CCN(c2ccc(OCC3COC(Cn4ccnc4)(c4ccc(Cl)cc4Cl)O3)cc2)CC1 (centres undefined) [Ketoconazole] | 1.81 | 1.94 | 3.72 | 3.7 | 3.52 | 4.06
NCCc1ccc(O)c(O)c1 [Dopamine hydrochloride] | -0.272 | 0.0633 | 0.184 | -0.446 | -0.377 | -0.485
CN1CCCC(n2nc(Cc3ccc(Cl)cc3)c3ccccc3c2=O)CC1 (centres undefined) [Azelastine HCl] | 3.18 | 2.26 | 1.79 | 0.915 | 2.29 | 3.01
COc1cc(N)c(Cl)cc1C(=O)NC1CCN(CCCOc2ccc(F)cc2)CC1OC (centres undefined) [Cisapride] | 0.467 | 0.977 | -0.114 | 0.308 | 0.0889 | 0.672
NC(=O)C(c1ccccc1)(c1ccccc1)[C@@H]1CCN(CCc2ccc3c(c2)CCO3)C1 [Darifenacin hydrobromide] | 3.46 | 1.76 | 3.28 | 1.47 | 2.87 | 3.06
CC1(C)[C@H](C(=O)O)N2C(=O)C[C@H]2S1(=O)=O [Sulbactam] | -0.453 | -1.27 | -0.128 | -0.121 | -0.375 | -0.509
CCC[C@H](N[C@@H](C)C(=O)N1[C@H](C(=O)O)C[C@@H]2CCCC[C@@H]21)C(=O)OCC [Perindopril] | -0.273 | -0.885 | 0.0463 | -0.4 | -0.305 | -0.603
C[N+](C)(C)CCCCCC[N+](C)(C)C [Hexamethonium dibromide dihydrate] | -0.482 | -1.09 | -0.483 | -0.775 | -0.514 | -0.624
Cc1ncc([N+](=O)[O-])n1CC(O)CCl (centres undefined) [Ornidazole] | -0.468 | -0.445 | -0.79 | -0.699 | -0.356 | -0.454
C(=C\c1ccccc1)/CN1CCN(C(c2ccccc2)c2ccccc2)CC1 [Cinnarizine] | -0.223 | 0.618 | -0.605 | -0.52 | -0.314 | -0.0159
COc1ccccc1OCC(O)CO (centres undefined) [Guaifenesin] | -0.398 | -0.463 | -0.553 | -0.523 | -0.471 | -0.504
CCS(=O)(=O)CCn1c([N+](=O)[O-])cnc1C [Tinidazole] | -0.319 | -0.148 | -0.195 | -0.143 | -0.394 | -0.524
CO/N=C(\C(=O)N[C@@H]1C(=O)N2C(C(=O)O)=C(COC(C)=O)CS[C@H]12)c1csc(N)n1 [Cefotaxime sodium salt] | -0.36 | -0.201 | -0.822 | -0.63 | -0.554 | -0.583
CCN(CC)CCOC(=O)C1(c2ccc([N+](=O)[O-])cc2)CCCC1 [Nitrocaramiphen hydrochloride] | -0.558 | 0.568 | -0.0743 | -0.278 | -0.346 | -0.0224
CN(C)CCN(Cc1cccs1)c1ccccn1 [Methapyrilene hydrochloride] | -0.506 | 0.465 | -0.777 | -0.37 | -0.539 | -0.0761
CC(C)C(=O)Nc1ccc([N+](=O)[O-])c(C(F)(F)F)c1 [Flutamide] | -0.32 | 0.353 | -0.407 | -0.0656 | -0.384 | -0.392
O=P(O)(O)C(Cl)(Cl)P(=O)(O)O [Clodronate] | -0.576 | -0.865 | -0.177 | -0.446 | -0.541 | -0.434
C[C@@]1(O)CCOC(=O)C1 [Mevalonic-D, L acid lactone] | -0.324 | -0.057 | -0.441 | 0.0668 | -0.408 | -0.457
CN1CCN(C(c2ccccc2)c2ccc(Cl)cc2)CC1 (centres undefined) [Chlorcyclizine hydrochloride] | 1.56 | 0.74 | 1.78 | -0.254 | 1.24 | 0.687
